Assay outcomes: PubChem, several laboratories
Sampled rows, rich in hits. Any-hit rate of the full collection: about 2.3%.
NTR1 agonist: activates human neurotensin receptor 1. NTR1-U2OS beta-arrestin-GFP spot imaging, agonist mode. activation, % at 20 µM. P30989. AID 493036. 0.17% of 330,000 active;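 active = activation at or above 40% of the spot to cytoplasm intensity ratio, with at least 20 cells analyzed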
Exocytosis inh: lytic granule exocytosis inhibition | TALL-104 LAMP-1 surface exposure, flow cytometry; cells stimulated with thapsigargin and PMA | inhibition, % at 10 µM | 0.66% of 360,000 active | AID 651702;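 active = inhibition above about 55%, limit read from the data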
B2AR ag: agonists of human beta-2 adrenergic receptor inducing internalization | Am2.2-beta2AR cells, FAP receptor internalization, flow cytometry | response, % (concentration not given with the values) | 0.43% of 340,000 active | AID 504454 | P07550;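 active = response above a set limit, near 3 SD of response in nonfluorescent compounds, cut at about 42% in these data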
m5-HT2A agonist: activates the mouse 5-HT2A serotonin receptor. CHO-K1 mHTR2A beta-arrestin complementation, luminescence; percent of 30 µM serotonin response. activation, % at 7.6 µM. 0.66% of 360,000 active. AID 624169;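 active = activation above a run cutoff, the mean activation of all tested compounds plus 3 SD, cut at about 14% in these data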
ABHD5-PLIN5 inh: ABHD5-PLIN5 protein interaction inhibition. AID 602281. Q00G26+Q8WTS1. 0.78% of 360,000 active. Split G. princeps luciferase complementation, luminescence, 4 h. inhibition, % at 4 µM;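 active = inhibition above the mean inhibition across every tested compound plus 3 SD, cut at about 22% in these data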
OPRM1 ag: OPRM1 agonism in mouse HTR2A counterscreen; AID 624380; 5.3% of 2,300 active; shares compounds with m5-HT2A agonist; activation, % at 9.3 µM; U2OS OPRM1 beta-arrestin PathHunter, luminescence; DMSO 0%, DAMGO 9.3 µM 100%;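 active = mean activation above the mean of DMSO-only wells plus 3 SD, cut at about 0.5% in these data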
Target sequence (P35372 whole entry, looked up): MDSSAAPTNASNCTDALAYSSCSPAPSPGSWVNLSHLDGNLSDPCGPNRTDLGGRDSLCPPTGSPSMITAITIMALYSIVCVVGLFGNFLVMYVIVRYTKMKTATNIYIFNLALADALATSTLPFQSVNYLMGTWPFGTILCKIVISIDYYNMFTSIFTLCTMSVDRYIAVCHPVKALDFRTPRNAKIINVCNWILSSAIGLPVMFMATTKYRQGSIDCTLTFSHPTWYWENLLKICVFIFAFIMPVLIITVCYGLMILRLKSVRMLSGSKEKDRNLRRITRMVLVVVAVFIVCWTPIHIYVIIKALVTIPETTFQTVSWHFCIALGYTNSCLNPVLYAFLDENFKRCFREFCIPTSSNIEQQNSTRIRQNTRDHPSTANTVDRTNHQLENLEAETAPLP
HTR2A ag conf: mouse HTR2A agonism confirmed. CHO-K1 PathHunter beta-arrestin recruitment, luminescence; DMSO 0%, 30 µM serotonin 100%. shares compounds with m5-HT2A agonist. activation, % at 7.6 µM. 19% of 2,300 active. AID 624381;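 active = mean activation across triplicates above the hit threshold derived in the original primary screen, cut at about 15% in these data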
Each line names hits and unclear results; the compound was inactive in the other large screens (follow-up assays come after a bar, where shown).

COc1cccc(C2N(c3cccc(Cl)c3)C(=O)C3CCCN32)c1OC (configuration not stated)	m5-HT2A agonist 17 | OPRM1 ag inactive | HTR2A ag conf inactive
O=C1c2ccccc2C(=O)N1CCc1c[nH]c2ccc(O)cc12	m5-HT2A agonist 18 | OPRM1 ag inactive | HTR2A ag conf inactive
Cc1ccc(SCC(=O)Nc2ccc(S(N)(=O)=O)cc2)cc1	none
CCN(CC)CCCn1c2c(c(SCC(=O)Nc3nc(C)cs3)nc1=O)CCC2	none
O=C(c1ccc(S(=O)(=O)NCc2ccco2)cc1)N1CCCC1	none
Nc1nc(CN2CCN(c3ccccc3F)CC2)nc(Nc2ccc3c(c2)OCCO3)n1	m5-HT2A agonist 22 | OPRM1 ag inactive | HTR2A ag conf 36
CCCCNC(=O)Cn1cnc2sc(C)c(S(=O)(=O)N3CCN(c4ccccc4OC)CC3)c2c1=O	none
COc1ccc(C(=O)Nc2ccc(OC)c([N+](=O)[O-])c2)cc1Br	m5-HT2A agonist 24 | OPRM1 ag inactive | HTR2A ag conf inactive
Cc1cc(NC(=O)c2ccc3sc([C@@H]4O[C@H](CO)[C@H](O)[C@H](O)[C@H]4O)nc3c2)no1	m5-HT2A agonist 21 (no result: NTR1 agonist, B2AR ag) | OPRM1 ag inactive | HTR2A ag conf inactive
COc1ccccc1NC(=O)c1ccc(-c2ccc(Br)cc2)o1	m5-HT2A agonist 31 | OPRM1 ag inactive | HTR2A ag conf inactive
O=C(Cn1cnc2ccccc2c1=O)NCC(=O)N1CCN(Cc2ccc3c(c2)OCO3)CC1	none
C=CCn1c(SCc2nc3ccccc3[nH]2)nnc1-c1ccccn1	m5-HT2A agonist 19 | OPRM1 ag inactive | HTR2A ag conf inactive
CC1CCN(S(=O)(=O)c2cc(C(=O)Nc3ccccn3)ccc2Br)CC1	none
CC1CCCN(C(=O)c2cn(-c3ccccc3)nc2-c2cccnc2)C1 (configuration not stated)	none
COc1ccc(OC)c(C2=Nn3c(nnc3-c3cc(OC)c(OC)c(OC)c3)SC2)c1	m5-HT2A agonist 15 | OPRM1 ag inactive | HTR2A ag conf inactive
COc1cc(F)ccc1-c1csc(C(C)(O)c2ccccc2)n1 (configuration not stated)	none (no result: NTR1 agonist, B2AR ag)
CCC(C)n1c(SCC(=O)NCc2ccco2)nnc1-c1cccc(S(=O)(=O)N2CCOCC2)c1 (configuration not stated)	m5-HT2A agonist 15 | OPRM1 ag inactive | HTR2A ag conf inactive
CNc1nc(Oc2cccc(NC(C)=O)c2)c2sccc2n1	none (no result: NTR1 agonist, B2AR ag)
COc1ccccc1-c1ccc2c(c1)C(C)(Cc1ccc(Cl)c(Cl)c1)C(=O)N2 (configuration not stated)	m5-HT2A agonist 23 (no result: NTR1 agonist, B2AR ag) | OPRM1 ag inactive | HTR2A ag conf inactive
COc1ccc(S(=O)(=O)Nc2cc3c(cc2C(C)=O)OCO3)cc1	none
O=C1CC(C(=O)Nc2ccccc2)C2(CCCC2)O1 (configuration not stated)	none
CC(C)(CC(=O)O)CC(=O)NCc1c(Cl)cccc1Sc1ccc(Cl)cc1	m5-HT2A agonist 15 | OPRM1 ag inactive | HTR2A ag conf inactive
O=C1C(=O)c2ccccc2C(O)=C1c1cccc([N+](=O)[O-])c1	m5-HT2A agonist 20 | OPRM1 ag inactive | HTR2A ag conf inactive
O=C(CN1CCN(C(=O)c2ccccc2)CC1)NC(=O)NCCC1=CCCCC1	m5-HT2A agonist 20 | OPRM1 ag inactive | HTR2A ag conf inactive
COc1cc(/C=C2\C(=N)N3N=C(S(C)(=O)=O)SC3=NC2=O)ccc1OCCOc1ccc(C)cc1	m5-HT2A agonist 16 | OPRM1 ag inactive | HTR2A ag conf inactive
CCN1C(=O)C(CC(=O)NCCc2ccccc2)N(NC(=O)c2ccc(Br)cc2)C1=S (configuration not stated)	none (no result: NTR1 agonist, B2AR ag)
O=C(Cc1cc(C(F)(F)F)cc(C(F)(F)F)c1)Nc1c(-c2ccccc2)[nH][nH]c1=O	m5-HT2A agonist 28 (no result: NTR1 agonist, B2AR ag) | OPRM1 ag inactive | HTR2A ag conf inactive
O=C(COc1ccc(C(=O)O)cc1)Nc1cccc(C(F)(F)F)c1	none
CC1(OC(=O)C2CCCC2)C(=O)C=C2C=C(c3ccsc3)N(C3CC3)C=C2C1=O (configuration not stated)	m5-HT2A agonist 15 | OPRM1 ag inactive | HTR2A ag conf inactive
COc1cc(C)ccc1Oc1ccc([N+](=O)[O-])cc1	none (no result: NTR1 agonist)
Oc1ccc(Cl)cc1CNCC1CCCCC1	none
COCCn1cnnc1SCC(=O)Nc1sc2c(c1C#N)CCC2	m5-HT2A agonist 17 | OPRM1 ag inactive | HTR2A ag conf inactive
CC(C)c1cc(=O)[nH]c(N2CCN(Cc3ccc4c(c3)OCO4)CC2)n1	m5-HT2A agonist 20 | OPRM1 ag inactive | HTR2A ag conf 19
CCOC(=O)C1CCN(Cc2cccc(Oc3ccc(Cl)cc3)c2)CC1	m5-HT2A agonist 20 | OPRM1 ag inactive | HTR2A ag conf 70
CC(=O)N1c2ccc(S(=O)(=O)NCCC(=O)Nc3ncccc3C)cc2CC1C (configuration not stated)	m5-HT2A agonist 15 | OPRM1 ag inactive | HTR2A ag conf inactive
COc1ccc(CN2CCN(c3ncccn3)CC2)c(C)c1C	m5-HT2A agonist 34 | OPRM1 ag inactive | HTR2A ag conf 130
O=C(CSc1nc(-c2ccccc2)cs1)NC(=O)NCc1ccco1	none
Cc1cc(-c2onc(C)c2C(N)=O)no1	none
COc1ccc(S(=O)(=O)NCC2CCCN(C(=O)c3cccnc3C)C2)cc1 (configuration not stated)	m5-HT2A agonist 15 | OPRM1 ag inactive | HTR2A ag conf inactive
CSc1ccc(/C=C(\C#N)C(=O)NC2CCCCC2C)cc1 (configuration not stated)	none
COc1cccc(NC(=O)COC(=O)c2sccc2C)c1	none
COc1cccc(-c2cnc3c(NC=O)cc(-c4ccc(S(C)(=O)=O)cc4)cn23)c1	none (no result: NTR1 agonist, B2AR ag)
COc1ccc(-c2csc3ncnc(N4CCN(S(=O)(=O)c5ccc(C(C)=O)cc5)CC4)c23)cc1	none
CCn1cc(S(=O)(=O)NC2CCCCC2)cn1	none
Cc1cccc(NS(=O)(=O)c2ccc(C(=O)N3CCN(c4ccccc4O)CC3)cc2)c1C	m5-HT2A agonist 16 | OPRM1 ag 0.5 | HTR2A ag conf inactive
CCOCCCNC(=O)C1(O)c2cc(Br)ccc2NC(=O)N1c1ccc(OCC)cc1 (configuration not stated)	none
COc1ccc(NC2CC(=O)N(c3cc([N+](=O)[O-])ccc3C)C2=O)cc1 (configuration not stated)	none
CC(C)(C)Nc1ncnc2sc(-c3ccccc3)cc12	m5-HT2A agonist 23 | OPRM1 ag 0.5 | HTR2A ag conf inactive
CN(C)c1ccc(C(=O)c2ccccc2C(=O)O)c(O)c1	m5-HT2A agonist 17 | OPRM1 ag inactive | HTR2A ag conf inactive
